From PubChem BioAssay
D1 ag: Allosteric Agonists of the Human D1 Dopamine Receptor: qHTS; D(1A) dopamine receptor (Homo sapiens), P21728; HEK293 T-REx D1 cells, calcium flux, agonist mode; activation, % at 2 µM; hit rate 1% among 360,000; in the data active = activation above about 30%; also: 0% is about no effect
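Tetracycline-induced HEK293 TREx D1 cells, force-coupled to calcium signalling, were dye-loaded with a no-wash calcium kit. Compound was pin-added after a 10 s baseline. Fluorescence was read kinetically at 1 cycle/s for 180 s, with calcium rises flagged as agonism.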
DRD3 antagonist: qHTS of D3 Dopamine Receptor Antagonist: qHTS; D(3) dopamine receptor (Homo sapiens), P35462; D3R cells, DiscoveRx beta-arrestin luminescence, antagonist mode; stronger effect = lower value; max response, negative = inhibition, %; hit rate 2.5% among 360,000; AID 652054, 2013; in the data active = max response below about -50%; also: % is scaled to controls: 0 for no effect and ±100 for the full control effect
Target sequence (P35462 whole entry, looked up): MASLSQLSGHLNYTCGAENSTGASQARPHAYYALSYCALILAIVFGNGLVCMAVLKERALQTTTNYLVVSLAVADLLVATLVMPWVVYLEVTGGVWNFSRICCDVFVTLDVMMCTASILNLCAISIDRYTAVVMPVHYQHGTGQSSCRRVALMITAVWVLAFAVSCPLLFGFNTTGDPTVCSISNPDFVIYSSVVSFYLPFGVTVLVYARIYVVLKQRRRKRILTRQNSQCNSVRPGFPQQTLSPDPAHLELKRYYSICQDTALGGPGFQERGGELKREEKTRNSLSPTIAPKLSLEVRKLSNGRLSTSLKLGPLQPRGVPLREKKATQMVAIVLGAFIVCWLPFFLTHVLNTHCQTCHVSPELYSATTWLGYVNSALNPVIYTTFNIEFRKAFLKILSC
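Cells plated overnight at 1500 cells/well, then exposed to library compounds with dopamine controls for 90 minutes at 37 degrees C. DiscoveRx reagent added for 30–60 minutes at room temperature; luminescence read, quantitative HTS format.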
DRD3 agonist: qHTS of D3 Dopamine Receptor Agonist: qHTS; max activation, %; D(3) dopamine receptor (Homo sapiens), P35462; AID 652048, 2013; D3R DiscoveRx beta-arrestin cells, luminescence, 90 min; hit rate 0.58% among 410,000; in the data active = max activation above about 30%; also: 0% is about no effect
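Agonist-mode cell screen: cells plated at 1500/well and incubated overnight at 37 °C, then exposed to library compounds for 90 min at 37 °C. Detection reagent was added for 30–60 min at room temperature, and luminescence was read.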
D1 antag: Antagonist of Human D 1 Dopamine Receptor: qHTS; AID 504652, 2011; hit rate 3.2% among 360,000; HEK293 TREx D1 cells, calcium flux, dopamine EC80; stronger effect = lower value; activity change, negative = inhibition, % at 10 µM; D(1A) dopamine receptor (Homo sapiens), P21728; in the data active = activity change below about -30%; also: % is scaled to controls: 0 for no effect and ±100 for the full control effect
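Compound effects on dopamine-evoked calcium signalling were measured in tetracycline-induced HEK293 Trex D1 cells. Dopamine at EC80 followed a 180 s compound pre-read, and fluorescence was tracked kinetically for 180 s more.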
D1 PAM: Potentiators of Human D1 Dopamine Receptor: qHTS. D(1A) dopamine receptor (Homo sapiens), P21728. HEK293 TREx D1 cells, calcium flux, dopamine EC20 potentiation. potentiation, % at 10 µM. hit rate 0.036% among 360,000; in the data active = potentiation above about 30%; also: 0% is about no effect
* hit, by the source's call; ? = inconclusive; nt = no result shown; ! = not confirmed by another sample. Sampled rows, rich in hits. Any-hit rate of the full collection: about 6.1%.

SMILES	D1 ag	DRD3 antagonist	DRD3 agonist	D1 antag	D1 PAM
COc1ccc2[nH]c3c(c2c1)CCN1C(=O)C(CC(=O)NCC24CC5CC(CC(C5)C2)C4)C[C@H](C(=O)N(C(C)C)C(C)C)[C@@]31C (some centres undefined)	nt	-4	37*	nt	nt
Cc1ccc(C)c(N(C)C(=O)c2cc3c(s2)-c2ccccc2OC3)c1	-1	nt	-6	8	2
O=C(NCCN1CCCCC1)c1cc(OCC(F)(F)F)ccc1OCC(F)(F)F	0	-53*	1	8	-2
O=C(CN1CCN(c2ccc(C(F)(F)F)cn2)CC1)Nc1ccc2c(c1)OCO2	12	-2	-15	-20	-11
COc1ccc(CCNCC(O)COc2c(C)cccc2C)cc1OC (centres undefined)	7	?	3	-38*	-11
CCC1NC(=O)c2cccnc2-n2c1nc1ccc(F)cc1c2=O (centres undefined)	nt	-10	-2	nt	nt
CCOc1ccc(NC(=O)C2=NN(c3ccccc3)C(=O)CC2)cc1S(=O)(=O)N1CCCCC1	5	0	4	-35*	-1
CCCOc1ccccc1C1CC(=O)NC2=C1C(=O)CCC2 (centres undefined)	14	-9	0	5	-4
Nc1c2c(nc3ccc(Br)cc13)N(Cc1ccccc1)CC2	13	-59*	-3	-8	0
O=C(/C=C/c1ccco1)NC(=S)NNC(=O)c1ccco1	-1	-84*	15	2	-2
COc1cc(N(Cc2ccccc2)Cc2ccccc2)c2ncn(C(C)C)c2c1	0	-30	5	-3	-6
CCOc1ccc(-c2nc(CSCC(=O)NC3CCN(Cc4ccccc4)CC3)c(C)o2)cc1	nt	-117*	-5	nt	nt
CC1=C(c2ccc(F)cc2)S(=O)(=O)NC1=NCc1ccccc1Cl	13	nt	-8	2	-3
O=C(OCc1ccccc1)c1cccc(-c2nnc(-c3ccccc3)o2)c1	9	25	38*	15	2
Fc1ccc(-c2nnc(CN3CCN(c4ccccn4)CC3)o2)cc1	3	nt	80*	1	-3
CCCOc1ccc(C2=CC(=O)C[C@H](c3ccc(OC)cc3)C2)cc1	10	51	36*	-4	4
N#CC(C(=O)NC1CCCCC1)c1nc2ccccc2nc1N1CCN(c2ccccc2F)CC1 (centres undefined)	10	-7	4	-35*	-3
COCCNC(=O)c1cccc2c1C(=O)c1ccc(N3CCOCC3)cc1S2(=O)=O	nt	6	10	nt	nt
O=c1c2cc(-c3ccccc3)sc2nc2n1N=C(c1ccccc1)CS2	4	-6	-1	24	3
CC1(C(=O)OCC(=O)Nc2cccc(S(=O)(=O)NC3=NCCCCC3)c2)CC1(Cl)Cl (centres undefined)	-3	1	45*	-6	-3
O=C1CCc2cc(S(=O)(=O)Nc3ccccc3F)ccc2N1	2	-12	1	-42*	4
Cc1cccc(N2CCN(C(=O)CS(=O)(=O)c3cccc4nsnc34)CC2)c1C	10	nt	-12	-7	0
O=C(Oc1ccc(N2C(=O)CCC2=O)cc1)c1ccccc1Cl	9	1	1	6	-4
CCO[C@H](Cc1ccc(OCCc2ccc(OS(C)(=O)=O)cc2)cc1)C(=O)O	nt	nt	-21	nt	nt
CN1CCN(c2ccc([N+](=O)[O-])cc2NC(=O)c2ccccc2Cl)CC1	2	-5	-2	1	-7
SMILES	D1 ag	DRD3 antagonist	DRD3 agonist	D1 antag	D1 PAM
Cc1ccc(N2CCN(C(=O)c3cnn(-c4ccc(C)c(C)c4)c3C3CCNCC3)CC2)c(C)c1	82*	nt	-19	3	-5
CC(=O)NCC1COc2ccccc2O1 (centres undefined)	2	4	3	-11	-9
COc1ccc(C(=O)NCCS(=O)(=O)NC2CCCC2)cc1	2	-11	-18	4	2
CCCn1c(SCC(=O)Nc2cc(S(=O)(=O)N3CCCCC3)ccc2C)n[nH]c1=O	0	-2	3	9	0
O=C(C1CCN(c2nc3ccccc3[nH]2)CC1)N1CCN(c2cccc(Cl)c2)CC1	15	nt	-12	-16	-4
CCc1ccc(-n2nc(C)c3c(C(=O)Nc4cccc(C(F)(F)F)c4)cc(C)nc32)cc1	9	nt	19	-35*	-6
COc1cc(O)cc(O)c1C(=O)/C=C/c1ccccc1	1	0	-32	-13	-4
CCOC(=O)Cn1c(=S)[nH]c2c(oc3ccc(Cl)cc32)c1=O	3	-68*	0	1	-4
COC(=O)CSc1ccsc1C(=O)O	3	8	5	2	-3
O=C(c1ccco1)N1CCN(S(=O)(=O)c2ccc3c(c2)CCN3C(=O)C2CC2)CC1	-1	-3	3	-47*	-2
CC(NS(=O)(=O)c1ccc2c(c1)OCCO2)c1ccccc1 (centres undefined)	5	12	7	-2	6
NC(c1csc(NC(=O)Nc2ccccc2Cl)n1)C1CCCCC1 (centres undefined)	nt	-28	58*	nt	nt
O=C1CC(N2CCN(C/C=C/c3ccccc3)CC2)C(=O)N1CCc1ccccc1 (centres undefined)	10	?	-20	-22	-9
COc1ccc(C(CC(=O)O)NC(=O)Cc2ccccc2)cc1OC (centres undefined)	1	-24	-8	-6	-4
O=C(CNc1cc(S(=O)(=O)N2CCOCC2)ccc1N1CCCC1)NCc1ccco1	0	3	3	30	-3
FC(F)(F)c1cnc(Sc2nnc(-c3cccs3)n2CC2CCCO2)c(Cl)c1 (centres undefined)	-3	-4	31*	-1	-6
COCCN1CCN(Cc2nc(C3(c4ccc(C)cc4)CCCC3)no2)CC1	0	-54*	-15	6	4
CCOc1ccc(S(=O)(=O)n2cnc(C)c2)cc1	7	3	1	-44*	-6
CCCCN1CCC(CN2C(=S)NC[C@@H]2CC(C)C)CC1	nt	-80*	-46	nt	nt
COc1ccccc1CN1CC(C(=O)NCc2cc(C(C)C)no2)CCC1=O (centres undefined)	11	-4	19	-10	2
O=C(NC1=NCCS1)c1sc2cc(Cl)cc(Cl)c2c1Cl	1	-8	-9	-34*	-1
CCCCCCN1CC(O)=C(c2ccccc2)C1=N	0	8	-2	4	-2
